Test results: article PMC8384837, “Expanding the binding specificity for RNA recognition by a PUF domain”

How the values were obtained:
Assay in all cases: yeast three-hybrid, YBZ-1, SC-Leu-His + 0.5 mM 3-AT, 4 days
Conditions in all cases: tags: N-Gal4 AD-HA kept; label: inside an RPR1-promoter hybrid RNA with tandem MS2 sites; ssRNA
PUM1 PUF domain R5-KAV = PUM1 PUF domain R5-KAV (Homo sapiens, UniProt Q14671 828-1176, C1007K;R1008A;Q1011V)
In short: (§1)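 Each repeat of the Pumilio-1 PUF domain was randomized at its three base-contacting residues, and these libraries were co-expressed from a centromeric plasmid with matching RNA elements in strain YBZ-1. After four days on SC-Leu (input) or SC-Leu-His + 0.5 mM 3-AT (selection), the repeat regions were PCR-amplified and Illumina-sequenced. The interaction score compares variant frequency between input and selection as a log change, computed in log2 with a pseudocount of 1 for absent variants.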

PUM1 PUF domain R3-SND = PUM1 PUF domain R3-SND (Homo sapiens, UniProt Q14671 828-1176, C935S;R936N;Q939D)
PUM1 PUF domain R3-SND, sequence (Q14671 828-1176 C935S/R936N/Q939D): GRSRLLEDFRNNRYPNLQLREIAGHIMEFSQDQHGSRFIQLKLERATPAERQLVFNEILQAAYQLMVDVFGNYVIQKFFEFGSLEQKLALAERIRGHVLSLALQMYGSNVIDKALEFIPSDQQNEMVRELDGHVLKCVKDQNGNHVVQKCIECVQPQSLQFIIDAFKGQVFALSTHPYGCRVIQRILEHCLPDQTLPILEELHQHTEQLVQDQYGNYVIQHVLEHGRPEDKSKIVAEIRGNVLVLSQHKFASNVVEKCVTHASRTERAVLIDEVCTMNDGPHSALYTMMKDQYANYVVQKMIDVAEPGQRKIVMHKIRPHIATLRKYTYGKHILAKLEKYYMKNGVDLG
In short: as §1

PUM1 PUF domain R3-PRQ = PUM1 PUF domain R3-PRQ (Homo sapiens, UniProt Q14671 828-1176, C935P)
PUM1 PUF domain R3-PRQ, sequence (Q14671 828-1176 C935P): as the sequence (Q14671 828-1176 C935S/R936N/Q939D) above, with S108P, N109R, D112Q counted along it
In short: as §1

PUM1 PUF domain R8-VFR = PUM1 PUF domain R8-VFR (Homo sapiens, UniProt Q14671 828-1176, N1122V;Y1123F;Q1126R)
PUM1 PUF domain R8-VFR, sequence (Q14671 828-1176 N1122V/Y1123F/Q1126R): as the sequence (Q14671 828-1176 C935S/R936N/Q939D) above, with S108C, N109R, D112Q, N295V, Y296F, Q299R counted along it
In short: as §1

PUM1 PUF domain R8-LFW = PUM1 PUF domain R8-LFW (Homo sapiens, UniProt Q14671 828-1176, N1122L;Y1123F;Q1126W)
PUM1 PUF domain R8-LFW, sequence (Q14671 828-1176 N1122L/Y1123F/Q1126W): as the sequence (Q14671 828-1176 C935S/R936N/Q939D) above, with S108C, N109R, D112Q, N295L, Y296F, Q299W counted along it
In short: as §1

PUM1 PUF domain R1-TRK = PUM1 PUF domain R1-TRK (Homo sapiens, UniProt Q14671 828-1176, S863T;Q867K)
PUM1 PUF domain R1-TRK, sequence (Q14671 828-1176 S863T/Q867K): as the sequence (Q14671 828-1176 C935S/R936N/Q939D) above, with S36T, Q40K, S108C, N109R, D112Q counted along it
In short: as §1

PUM1 PUF domain R1-TKR = PUM1 PUF domain R1-TKR (Homo sapiens, UniProt Q14671 828-1176, S863T;R864K;Q867R)
PUM1 PUF domain R1-TKR, sequence (Q14671 828-1176 S863T/R864K/Q867R): as the sequence (Q14671 828-1176 C935S/R936N/Q939D) above, with S36T, R37K, Q40R, S108C, N109R, D112Q counted along it
In short: as §1

PUM1 PUF domain R4-PYR = PUM1 PUF domain R4-PYR (Homo sapiens, UniProt Q14671 828-1176, N971P;H972Y;Q975R)
PUM1 PUF domain R4-PYR, sequence (Q14671 828-1176 N971P/H972Y/Q975R): as the sequence (Q14671 828-1176 C935S/R936N/Q939D) above, with S108C, N109R, D112Q, N144P, H145Y, Q148R counted along it
In short: as §1

PUM1 PUF domain R3-MYD = PUM1 PUF domain R3-MYD (Homo sapiens, UniProt Q14671 828-1176, C935M;R936Y;Q939D)
PUM1 PUF domain R3-MYD, sequence (Q14671 828-1176 C935M/R936Y/Q939D): as the sequence (Q14671 828-1176 C935S/R936N/Q939D) above, with S108M, N109Y counted along it
In short: as §1

PUM1 PUF domain R5-KAV, sequence (Q14671 828-1176 C1007K/R1008A/Q1011V): as the sequence (Q14671 828-1176 C935S/R936N/Q939D) above, with S108C, N109R, D112Q, C180K, R181A, Q184V counted along it

## GGCUAGAACUAGUGGAUCCCCCGGCGCCCGGCGGCUCGAGCCCGGGUAAGUGUCAAUAGUCUGCAUGCCGCCGGGCGCCAUGCCUGCAGGUCGACUCUAGAAAACAUG
PUM1 PUF domain R5-KAV
  binding signal: 4 log2 enrichment (interaction score)

## GGCUAGAACUAGUGGAUCCCCCGGCGCCCGGCGGCUCGAGCCCGGGUAAGUGUAAGUAGUCUGCAUGCCGCCGGGCGCCAUGCCUGCAGGUCGACUCUAGAAAACAUG
PUM1 PUF domain R3-SND
  binding signal: 5.25 log2 enrichment (interaction score)

## GGCUAGAACUAGUGGAUCCCCCGGCGCCCGGCGGCUCGAGCCCGGGUAAGUGUAAAUAGUCUGCAUGCCGCCGGGCGCCAUGCCUGCAGGUCGACUCUAGAAAACAUG
PUM1 PUF domain R3-PRQ
  binding signal: 4.52 log2 enrichment (interaction score)
PUM1 PUF domain R8-VFR
  binding signal: 3.9 log2 enrichment (interaction score)
PUM1 PUF domain R8-LFW
  binding signal: 2.5 log2 enrichment (interaction score)

## GGCUAGAACUAGUGGAUCCCCCGGCGCCCGGCGGCUCGAGCCCGGGUAAGUGUAAAUUGUCUGCAUGCCGCCGGGCGCCAUGCCUGCAGGUCGACUCUAGAAAACAUG
PUM1 PUF domain R1-TRK
  binding signal: 3.04 log2 enrichment (interaction score)
PUM1 PUF domain R1-TKR
  binding signal: 1.37 log2 enrichment (interaction score)

## GGCUAGAACUAGUGGAUCCCCCGGCGCCCGGCGGCUCGAGCCCGGGUAAGCGUAAAUAGUCUGCAUGCCGCCGGGCGCCAUGCCUGCAGGUCGACUCUAGAAAACAUG
PUM1 PUF domain R8-VFR
  binding signal: 4.1 log2 enrichment (interaction score)
PUM1 PUF domain R8-LFW
  binding signal: 2.4 log2 enrichment (interaction score)

## GGCUAGAACUAGUGGAUCCCCCGGCGCCCGGCGGCUCGAGCCCGGGUAAGUGUAUAUAGUCUGCAUGCCGCCGGGCGCCAUGCCUGCAGGUCGACUCUAGAAAACAUG
PUM1 PUF domain R4-PYR
  binding signal: 7.09 log2 enrichment (interaction score)

## GGCUAGAACUAGUGGAUCCCCCGGCGCCCGGCGGCUCGAGCCCGGGUAAGUGUACAUAGUCUGCAUGCCGCCGGGCGCCAUGCCUGCAGGUCGACUCUAGAAAACAUG
PUM1 PUF domain R4-PYR
  binding signal: 5.23 log2 enrichment (interaction score)

## GGCUAGAACUAGUGGAUCCCCCGGCGCCCGGCGGCUCGAGCCCGGGUAAGUGUAAUUAGUCUGCAUGCCGCCGGGCGCCAUGCCUGCAGGUCGACUCUAGAAAACAUG
PUM1 PUF domain R3-MYD
  binding signal: 2.42 log2 enrichment (interaction score)

## GGCUAGAACUAGUGGAUCCCCCGGCGCCCGGCGGCUCGAGCCCGGGUAAGUGUAAAUCGUCUGCAUGCCGCCGGGCGCCAUGCCUGCAGGUCGACUCUAGAAAACAUG
PUM1 PUF domain R1-TKR
  binding signal: 6.21 log2 enrichment (interaction score)
